The text below walks through data of PubChem BioAssay (NCATS).

A short description of experiment [1]: qHTS drug screen for cell cycle checkpoint inhibitors in PARPi-resistant BRCA-mutant ovarian cancer cell lines. (AID 1963452; calls by dose curve). The settings on record: PEO1/OlaR viability, CellTiter-Glo luminescence, 96 h, stronger effect = lower value. Summed up: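 PEO1, PEO4 and PEO1/OlaR ovarian cancer cells, 600 per well, exposed 96 h at 37C to a dilution series. Viability read by CellTiter-Glo luminescence, normalized to DMSO and empty wells; activity summarized as Z-AUC.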
(In general: Quantitative high-throughput screening tests each substance at several concentrations.)

Experiment [2] can be described thus: qHTS for identification of novel therapeutic agents for treatment of microphthalmiaassociated transcription factor (MiT) renal cell carcinoma (RCC) (AID 1963991).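 Further: curves scaled with 100% = DMSO viability and 0% = empty wells.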 To be noted: CellTiter-Glo, 48 h, stronger effect = lower value. Summed up:
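UOK109/UOK124/UOK145 (TFE3 fusions, three partners); 500 cells/well; MIPE v4.0, 1912 cpds, 11 conc.; 48 h, 37 C; CellTiter-Glo, 15 min RT; lum. Norm.: DMSO 100%, empty 0%.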

The nature of experiment [3]: qHTS profiling for inhibitors of Plasmodium falciparum proliferation (AID 504749).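 Further: 0% = DMSO vehicle and full inhibition = artemisinin control; nearly all actives have a fitted effect of over 60% in size.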 The settings on record: P. falciparum in erythrocytes, SYBR Green DNA, 72 h. Summed up:
(§1)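 In a 72 h erythrocytic culture (37 C, humidified, 5% CO2) at 2.5% hematocrit and 0.3% starting parasitemia, compounds were tested; SYBR Green I in detergent lysis buffer stained parasite DNA overnight.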

A further experiment has as its system 3D7. The description is as above. The settings on record: P. falciparum in erythrocytes, SYBR Green DNA, 72 h; series mostly up to 28.7 µM. Summed up:
as §1

The test system of a further experiment is 7G8. Described as above. To be noted: P. falciparum in erythrocytes, SYBR Green DNA, 72 h; series mostly up to 28.7 µM. A digest of the protocol: as §1
For a further experiment, the system named is AA1029. The description is as above. The settings on record: P. falciparum in erythrocytes, SYBR Green DNA, 72 h; series mostly up to 28.7 µM. Summed up:
as §1

The next experiment deals with AS120. The description is as above. The settings on record: P. falciparum in erythrocytes, SYBR Green DNA, 72 h; series mostly up to 28.7 µM. Summed up: as §1
For a further experiment, the system named is ATS189. The experiment is described as above. The settings on record: P. falciparum in erythrocytes, SYBR Green DNA, 72 h; series mostly up to 28.7 µM. A digest of the protocol: as §1
A further experiment relates to ATS95. The description is as above. The settings on record: P. falciparum in erythrocytes, SYBR Green DNA, 72 h; series mostly up to 28.7 µM. Summed up:
as §1

Another experiment has as its system C2A. The description is as above. To be noted: P. falciparum in erythrocytes, SYBR Green DNA, 72 h; series mostly up to 28.7 µM. A digest of the protocol:
as §1

Another experiment deals with CP185. The description is as above. The settings on record: P. falciparum in erythrocytes, SYBR Green DNA, 72 h; series mostly up to 28.7 µM. A digest of the protocol:
as §1

The next experiment has as its system CP191. The description is as above. To be noted: P. falciparum in erythrocytes, SYBR Green DNA, 72 h; series mostly up to 28.7 µM. A digest of the protocol: as §1
The next experiment concerns CP192. The description is as above. To be noted: P. falciparum in erythrocytes, SYBR Green DNA, 72 h; series mostly up to 28.7 µM. A digest of the protocol: as §1
Another experiment deals with CP194. Described as above. The settings on record: P. falciparum in erythrocytes, SYBR Green DNA, 72 h; series mostly up to 28.7 µM. Summed up:
as §1

For a further experiment, the system named is CP201. The description is as above. The settings on record: P. falciparum in erythrocytes, SYBR Green DNA, 72 h; series mostly up to 28.7 µM. A digest of the protocol: as §1
The test system of another experiment is CP211. The description is as above. To be noted: P. falciparum in erythrocytes, SYBR Green DNA, 72 h; series mostly up to 28.7 µM. A digest of the protocol:
as §1

The next experiment deals with CP215. The experiment is described as above. To be noted: P. falciparum in erythrocytes, SYBR Green DNA, 72 h; series mostly up to 28.7 µM. A digest of the protocol:
as §1

A further experiment relates to CP217. The experiment is described as above. The settings on record: P. falciparum in erythrocytes, SYBR Green DNA, 72 h; series mostly up to 28.7 µM. Summed up:
as §1

In the next experiment the test system is CP237. The experiment is described as above. The settings on record: P. falciparum in erythrocytes, SYBR Green DNA, 72 h; series mostly up to 28.7 µM. A digest of the protocol: as §1
The mark [4] stands for this setting: measured here: PEO1 parental Z-AUC.
Where [5] appears, read: TFE3-RCC UOK109 viability, measured here: UOK109 Z-AUC.
The mark [6] stands for this setting: TFE3-RCC viability, measured here: UOK124 Z-AUC.
Where [7] appears, read: TFE3-RCC viability, measured here: UOK145 Z-AUC.
Where [8] appears, read: at 28.7 µM (top of the series), parasite line A.
Setting [9] is: at 28.7 µM (top of the series), parasite line B.

Results filed as inconclusive are left out. Active and inactive are the calls of the source. Unless noted, the call rests on the fitted dose curve; in most records, active means well fitted inhibition curve with a large enough effect; inconclusive means small, poorly fitted or top-dose-only effect; inactive means flat fitted curve, though single readings scatter.

On to `N[C@@H]1CONC1=O`, for which the Z-AUC in [1] is -0.0127 (inactive); in experiment [1] (setting [4]), 1.55; in [1] (measured here: PEO4 Z-AUC) it was 1.43. The z-score in experiment [2] (setting [5]) came out at 0.394; in experiment [2] (setting [6]), 0.295; in experiment [2] (setting [7]), 0.675. Further, the activity, negative = inhibition in [3] (setting [8]) is -21% (inactive); in [3] (setting [9]), -17% (inactive). Besides, the Potency entry with 3D7, with 7G8, in the experiment on AA1029, in the experiment with AS120, in the experiment on ATS189 and in the experiment on ATS95 was “inactive” each time. For the same molecule, the Potency entry with C2A, in the experiment on CP185, with CP191, in the experiment on CP192, in the experiment on CP194 and in the experiment with CP211 was “inactive” throughout. Also, the Potency entry in the experiment with CP215, in the experiment on CP217 and in the experiment with CP237 was “inactive” each time. The call in the experiment on CP201 was inactive.

As for `Cc1cn[nH]c1`, the Z-AUC in [1] was 1.01 (inactive); in [1] (setting [4]), 0.488; in [1] (measured here: PEO4 Z-AUC) it was 0.423. Further, the results for the activity, negative = inhibition in experiment [3] (setting [8]) and in experiment [3] (setting [9]) were 7.67% (inactive) and 14.9% (inactive), respectively. For the same molecule, the Potency result in the experiment on 3D7, with 7G8, in the experiment with AA1029, in the experiment on AS120, in the experiment with ATS189 and with ATS95 was “inactive” each time. The Potency entry with C2A, in the experiment on CP185, with CP191, in the experiment on CP192, in the experiment with CP194 and with CP211 was “inactive” each time. Further, the Potency result in the experiment on CP215, with CP217 and in the experiment with CP237 was “inactive” in each case. For the same molecule, the result in the experiment on CP201 was inactive.

Regarding `Nc1nc2c(ncn2COCCO)c(=O)[nH]1`, the figures for the Z-AUC in [1], in [1] (setting [4]) and in [1] (measured here: PEO4 Z-AUC) were -0.761 (inactive), -0.588 and -0.538, respectively. Besides, the z-score is 0.456 in experiment [2] (setting [5]), 1.73 in experiment [2] (setting [6]) and 0.51 in experiment [2] (setting [7]). For the same molecule, the activity, negative = inhibition was 8.65% (inactive) in experiment [3] (at 12.8 µM (top of the series), parasite line A) and -5.76% (inactive) in experiment [3] (at 12.8 µM (top of the series), parasite line B). In addition, the Potency result in the experiment with 3D7, with 7G8, in the experiment on AA1029, in the experiment with AS120, in the experiment on ATS189 and in the experiment on ATS95 was “inactive” throughout. Moreover, the Potency entry with C2A, with CP185, in the experiment with CP191, in the experiment with CP192, with CP194 and in the experiment on CP211 was “inactive” in each case. Also, the Potency entry in the experiment with CP215, with CP217 and in the experiment with CP237 was “inactive” in each case. In the experiment on CP201, the molecule was classed as inactive.

With `NCCCC(N)(C(=O)O)C(F)F` (stereo not given), the Z-AUC in experiment [1] was 0.209 (inactive); in experiment [1] (setting [4]), 0.253; in [1] (measured here: PEO4 Z-AUC) it was 1.05. Also, the results for the activity, negative = inhibition in experiment [3] (setting [8]) and in experiment [3] (setting [9]) were 2.98% (inactive) and 4.55% (inactive), respectively. The Potency result in the experiment with 3D7, with 7G8, with AA1029, in the experiment on AS120, with ATS189 and in the experiment with ATS95 was “inactive” in each case. The Potency result in the experiment with C2A, with CP185, in the experiment on CP191, in the experiment on CP192, with CP194 and in the experiment on CP211 was “inactive” throughout. Besides, the Potency entry in the experiment with CP215, with CP217 and in the experiment with CP237 was “inactive” in each case. The call with CP201 was inactive.
